Compound activity as filed in PubChem.
NS1 inh – influenza NS1 inhibition. Potency, µM (titrated, usually from 46.1 µM), inactives show top-dose activity, positive = more growth. actives 0.4% (n = 270,000). AID 2326; calls by dose curve; also: actives are rising curves; nearly all actives have a fitted effect of over 50% in size
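OD600 was taken as the measure of yeast growth restored by compound in an NS1-expressing S. cerevisiae strain. Cells had been washed out of glucose medium and diluted 1:100 into galactose -URA medium, pH 6.0.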
SARS PLpro yeast – blocks SARS-CoV papain-like protease in a yeast assay. S. cerevisiae expressing SARS-CoV PLpro, growth rescue. Potency, µM (highest dose often 32.9 µM), inactives show at the top dose activity, positive = growth rescue, most hits filed as activators. actives 0.19% (n = 330,000); calls by dose curve; also: 0% is about no effect; nearly all actives have a fitted effect of over 55% in size
HCV inh – blocks hepatitis C virus. Huh7.5.1 HCVcc-Cre infection, luciferase reporter, 44 h. Potency, µM (series often up to 41.8 µM), without a hit: at the highest dose activity change, negative = inhibition, usual class: inhibitors. actives 3.4% (n = 340,000). AID 651820; also: % is scaled to controls: 0 for no effect and ±100 for the full control effect
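Infectious HCVcc-Cre (~0.5 moi) was added to cells just after compound, with cells seeded 4 h earlier at 1,000 per well. Luciferase activity after 44 h culture reported infection; substrate was incubated 15 min at room temperature before reading.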
AMA1 RON2 block – inhibitors of Plasmodium falciparum AMA1-RON2 interaction | AlphaScreen AMA1-biotinylated RON2 peptide binding | AID 720542 | actives 0.2% (n = 360,000) | Potency, µM (titrated, usually from 58.2 µM), inactives show at the top dose activity change, negative = inhibition, hits mostly inhibitors;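 also: 0% = vehicle wells and -100% = peptide control; nearly all actives have a fitted effect of over 45% in size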
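AMA1 (3D7) with his tag at 25 nM final met compounds first, then biotinylated RON2 peptide at 25 nM; detection used donor plus acceptor beads, 10 µg/mL apiece, read by AlphaScreen after 30 min at room temperature.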
Pf growth 96h – P. falciparum growth inhibition at 96 hour, primary screen for plastid delayed-death inhibitors. Potency, µM (top dose mostly 28.7 µM), without a hit: top-dose activity change, negative = inhibition, usual class: inhibitors. actives 6.9% (n = 320,000). P. falciparum luciferase reporter growth, 96 h; also: % is scaled to controls: 0 for no effect and ±100 for the full control effect
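Infected RBCs, 2% Hct / 0.05% parasitemia final; luciferase-reporter P. falciparum; cpd 96 h, 37 C, 5% CO2; luciferase detection reagent; luminescence.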
Pf growth 48h – P. falciparum growth inhibition at 48 hours (one generation) | P. falciparum luciferase growth in erythrocytes, 48 h | Potency, µM (top dose mostly 28.7 µM), inactives show top-dose activity change, negative = inhibition, usual class: inhibitors | actives 5.9% (n = 310,000) | AID 504832; also: % is scaled to controls: 0 for no effect and ±100 for the full control effect
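Here the parasites carry a stable luciferase gene and grow inside erythrocytes in Albumax-based RPMI medium with compound for one erythrocytic cycle. Activity is scored as loss of luminescent signal.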
Starred values were filed as active, the others as inactive; ? = inconclusive; . = not tested or not shown. Most compounds without a hit are left out; they make up all but 12% or so of the library. Unless noted, calls follow the shape of the dose curve; as a rule, active = well fitted curve in the direction sought with a large enough effect; inconclusive = small, poorly fitted or top-dose-only effect, or another doubt; inactive = no such curve, though single readings can be large; an effect the other way counts as inactive or inconclusive. Potency is read from the fitted curve at half-maximal effect.

SMILES	NS1 inh	SARS PLpro yeast	HCV inh	AMA1 RON2 block	Pf growth 96h	Pf growth 48h
CC1CCCN(S(=O)(=O)c2ccc(NC(=O)C3CC(=O)N(c4ccccc4)C3)cc2)C1 (centres undefined)	6%	7%	?	-7%	9.3µM*	0%
C#CCNC(=O)C1=C[C@H](c2csc3ccccc23)[C@@H](CCCO)[C@H](OCC)O1	1%	-1%	9%	-6%	?	0%
CCN(CC)c1ccc2cc(C(=O)NCc3ccc(F)cc3)c(=N)oc2c1	14%	0%	.	.	1.7µM*	?
Cc1ccc2c(Cl)c(C(=O)NCCc3ccccc3)sc2c1	-2%	0%	-3%	17%	?	178%
N#Cc1ccc(C(=O)NNC(=O)c2cccc(S(=O)(=O)N3CCOCC3)c2)cc1	.	0%	11%	11%	.	.
O=C(Nc1ccnn1C1CCN(CCCc2ccccc2)CC1)c1cccc(F)c1	-1%	1%	9%	-1%	22%	?
Cc1ccc(CNC(=O)c2cc3cc(Br)ccc3oc2=N)cc1	0%	-4%	21%	-8%	23%	5%
CCSC1=C(C#N)C2(CCCC2)C(C#N)=C(N)N1	1%	7%	?	-12%	-4%	9.3µM*
Cc1ccc2c(Cl)c(C(=O)NCC3CCCO3)sc2c1 (centres undefined)	1%	-4%	2.2µM*	23%	93%	314%
NC(=O)C1CCN(c2nc(-c3ccccc3-c3ccccc3)cs2)CC1	.	9%	.	.	?	?
COC(=O)C1=C(c2cccc(C#N)c2)C[C@@H]2CC[C@H]1N2C(=O)NCCOc1ccccc1	.	0%	-2%	3%	-1%	?
COc1ccccc1NC(=S)NC1CCC(CC2CCC(NC(=S)Nc3ccccc3OC)CC2)CC1 (centres undefined)	?	-3%	-8%	0%	8.3µM*	12µM*
COc1ccc(Cl)cc1NC(=O)CSc1nnc(Cc2cccn2C)n1-c1ccc(F)cc1	-65%	-1%	?	-1%	?	13µM*
Oc1ccc(C=NC2CCCCC2)c(O)c1	0%	-3%	1%	5%	10µM*	9%
CCNC(=S)Nc1cc2oc3ccccc3c2cc1OC	-6%	-4%	22µM*	1%	-2%	15%
OC[C@@H]1O[C@H](n2cnc3c(/C=C(\O)c4ccccc4)ncnc32)[C@H](O)[C@@H]1O	-1%	.	.	.	.	.
O=C(Cn1nnc(-c2ccc(Cl)cc2)n1)NC1CCN(Cc2ccccc2)CC1	-1%	-6%	?	3%	?	-15%
CCOc1ccc(CN(C)C(=O)c2cccc(S(=O)(=O)N3CCCC3)c2)cc1OC	.	-2%	15%	-9%	-29%	-27%
CCOc1ccc(NC(=O)N2CCC(NC(=O)C(Cc3ccccc3OC)NC(C)=O)CC2)cc1 (centres undefined)	6%	-3%	7%	-2%	8%	-4%
Oc1ccc2ccccc2c1CN1CCCCC1	.	.	-10%	-6%	.	.
Cc1[nH]c2ccc(C(=O)OC(C)C(=O)N(C)C3CCCCC3)cc2c1C (centres undefined)	.	-1%	?	-29%	?	?
CCc1ccc(NC(=O)[C@H](Cc2c[nH]c3ccccc23)NC(=O)[C@@H]2Cc3ccccc3CN2)cc1	24%	6%	3.5µM*	40%	?	?
CC(Oc1ccccc1Br)C(=O)N1CCc2ccccc21 (centres undefined)	-72%	-6%	3%	-1%	70%	-84%
O=C(Nc1cccc(-c2nc3ccccc3s2)c1)c1cc(-n2cnnc2)ccc1Cl	19%	5%	13µM*	0%	0%	17%
CCn1cc(C(=O)O)c(=O)c2cc(F)c(N3CCN(C(=S)Nc4ccccc4OC)CC3)cc21	1%	0%	1%	3%	-9%	?
C=C(C)C1CC=C(C)/C(=N\NC(=S)Nc2ccc(C)cc2)C1 (centres undefined)	8%	?	?	-8%	10µM*	15µM*
